This note sets out measurements from PubChem BioAssay (NCI).

The panel holds about 83,000 compounds, 20% with a hit somewhere; the sample as a whole holds those more often.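 Percent growth is the endpoint: 0 to 100 indicates growth inhibition (40 means 60% inhibition), 0 means no net growth, and negative values indicate cell death.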 A number with no mark means an inactive call. Activity calls are given as the source filed them. How the source made its calls: active means growth percent below 10; inactive means the rest.

This test deals with MDA-MB-468 breast. Briefly: NCI-60 one-dose screen, 48 h (100 = growth as untreated, 0 = no growth, -100 = all killed). The settings on record: 10 µM unless noted.
For `COc1ccc(-c2nn(-c3cccc(Cl)c3)cc2/C=C2\C(=N)N(c3ccccc3)N=C2N)cc1`, the growth is 57.6%.
Next, `COc1cc2c(c(OC)c1OC)C(=O)N[C@@H]1[C@@H](O)[C@@H](O)[C@H](O)C[C@@H]21`: 102%; `Cc1ccc(-c2nc3nc(-c4ccc(Br)cc4)nc(N4CCCNCC4)c3o2)cc1`: -65% (active).
As to `O=C1c2cccc3cccc(c23)C(=O)N1C/C=C/c1ccc2c3c(cccc13)C(=O)N(CCO)C2=O`, the growth was 79.8%.
`O=C(CCN1CCOCC1)Nc1cccc(-n2cc(-c3ccncc3)c(-c3ccc(Cl)c(O)c3)n2)c1`: the growth was 25.2%.
In the case of `CCCCCCOc1ccc(C2(Cl)c3ccccc3N(C)c3ccccc32)cc1` it was 50.3%; in that of `CCCCC1C(=O)N(c2ccccc2)N(c2ccccc2)C1=O`, 99.5%.
For `CCN(CCNc1cc(OC)cc2cccnc12)CCc1ccccc1`, the growth is -25.4% (active).
Consider `CC1OC(n2c3ccccc3c3c4c(c5c6ccccc6[nH]c5c32)C(=O)N(CCN[C@@H]2CCC[C@H]2N)C4=O)CC(O)C1O` (stereo partly specified), for which the growth was -26.9% (active).
`COc1ccc2nc(NC(=O)/C(=C/c3cc(OC)c(OC)c(OC)c3)c3ccc(OC)c(OC)c3)sc2c1`: the growth was 109%.
For `C=C1C(=O)O[C@H]2[C@H]1CC/C(COC(=O)NCc1cccc(OC)c1)=C\CC[C@@]1(C)O[C@@H]21`, the growth was -13.2% (active).
`CN(C)c1ccc(/C=C/C2=[N+](C)c3ccccc3C2(C)C)cc1`: the growth is 6.5% (active).
In the case of `Nc1nc(N)c2c(n1)NC(c1ccc(Cl)cc1)CC(c1ccc(Nc3nc(NCCO)nc(Nc4ccc(Cl)cc4)n3)cc1)=N2` (stereo unspecified), the growth is -29% (active).
In the case of `Nc1ccccc1NC(=O)c1ccc(CN2CCC/C(=C\c3ccccn3)C2=O)cc1`, the growth was -6.37% (active).
For the molecule `COC(=O)c1nc(-c2ccc(C)cc2)oc1N1CCOCC1`, the growth is 82.1%.
In the case of `N#Cc1c(-c2ccc(Cl)cc2)nc(N=Nc2c(O)[nH]c3ccc(Cl)cc23)nc1N1CCOCC1`, the growth is 90.8%.
As to `N#CSc1cc(S(N)(=O)=O)ccc1N`, the growth was 105%.
`N#Cc1ccc(/C=C/c2cn(-c3ccccc3)nc2-c2cccc([N+](=O)[O-])c2)cc1`: the growth is 64.7%.
As for `Cc1cc(C)c(N2C(=O)CC(Nc3ccc(Cl)cc3Cl)C2=O)c(C)c1` (stereo unspecified), the growth is 96.1%.
`Clc1ccc(COc2ccc(Nc3ncnc4onc(-c5ccccc5)c34)cc2)cc1`: the growth was 78.5%.
As for `O=C(Nc1ccc([N+](=O)[O-])cc1)C(=O)Nc1ccc([N+](=O)[O-])cc1`, the growth is 105%.
As for `COc1ccc2nc3cc(Cl)ccc3c(NCCN)c2c1`, the growth was -61.6% (active).
Turning to `COc1ccc(-c2nc3ncccn3c2-c2nnc(-c3ccc(F)cc3)o2)cc1`, the growth is 100%.
As for `COc1ccc(/C=C/C(=O)c2ccc(OC)c(OC)c2)cc1O`, the growth is 65.6%.
On to `C=C(C)[C@@H]1CC[C@]2(C(=O)O)CC[C@]3(C)[C@H](CC[C@@H]4[C@@]5(C)C[C@@H](CC#Cc6ccccc6C)C(=O)C(C)(C)[C@@H]5CC[C@]43C)[C@@H]12`, for which the growth was 17.2%.
With `CC(=O)OC1CC2CCC1(C)C2(C)C` (stereo unspecified), the growth was 103%.
As to `Cc1ccc(/C=C/c2c(C(=O)/C=C/c3ccc(C(F)(F)F)cc3)c(C)nc3ccccc23)cc1`, the growth is -57.4% (active).
`CCCc1cc2c(cc1Br)OCO2`: the growth is 115%.
Turning to `CNC(=O)CCN1CCN(CC/C=C2\c3ccccc3Sc3ccc(Cl)cc32)CC1`, the growth is 72.5%.
Regarding `O=C1Nc2ccc(Cl)cc2/C1=N/c1nc(-c2ccc(F)cc2)cs1`, the growth was 27.6%.
For `O=c1c2cccc(F)c2sc2c(N3CCNCC3)nc3ccccc3c12`, the growth was 37.2%.
Next, `CCN(CC)C(=S)SC(SC(=S)N(CC)CC)C(=O)c1nnn(-c2ccc([N+](=O)[O-])cc2)c1C`: 102%; `N#CC1=C(N)Oc2c(c(N)nn2-c2ccccc2)C1c1ccc(Cl)cc1Cl` (stereo unspecified): 129%.
As for `C=C[C@H]1C[C@@H]2C[C@@H]3[C@H]4C/C=C\C(=O)NCCCC5NC(=O)C(=C(O)/C=C/[C@@H]4CC(=O)[C@H]3[C@@H]2[C@H]1C)C5=O` (stereo partly specified), the growth was -29.9% (active).
Next, `O=C(Oc1ccc(CCl)cc1)c1ccccc1`: -62.7% (active); `C=C(C)[C@@H]1CC[C@]2(COCCCN)CC[C@]3(C)[C@H](CC[C@@H]4[C@@](C)(CCCNCCCN)[C@H](C(=C)C)CC[C@]43C)[C@@H]12`: -53.8% [100 µM] (active).
